From PubChem BioAssay AID1159580 (chemical genetic matrix, 2015)
The campaign covered roughly 5,500 compounds. About 2,000 (36%) were called active. Not shown: some 18% with an inconclusive outcome. No stated cut-off is given here; in the data, active means normalized growth mostly below about 0.91 (no sharp cut-off); inconclusive means no clear call, values can overlap the other calls; inactive means mostly above about 0.92. This is one part of the list.

Experiment: chemical genetic growth profiling, strain panel (AID 1159580);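 further: tested at 20 µM; growth read once vehicle control cultures reached saturation at 30 °C; 1 = growth at the plate median or of vehicle wells; lower values mean less growth of the strain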
Conditions: S. cerevisiae deletion strains, growth OD

Measured: normalized growth

CN(C)CC[C@@H](c1ccc(Br)cc1)c1ccccn1
inactive: locus YAL040C, strain CLN3, active compounds read low 1.05 | locus YCL061C, strain MRC1 (second series), active compounds read low 0.993 | locus YDR363W, strain ESC2, active compounds read low 0.97 | locus YER002W, strain NOP16, active compounds read low 0.99 | locus YGR078C, strain PAC10, active compounds read low 0.991 | locus YMR307W, strain GAS1, active compounds read low 1.01 | locus YNL128W, strain TEP1, active compounds read low 0.984 | locus YNL175C, strain NOP13, active compounds read low 0.988 | locus YNL197C, strain WHI3, active compounds read low 0.928 | locus YNL224C, strain SQS1, active compounds read low 0.985 | locus YNL322C, strain KRE1, active compounds read low 0.983 | locus YOR083W, strain WHI5 (second series), active compounds read low 0.912 | locus YPL055C, strain LGE1, active compounds read low 1

CCN(CC)CCOCCOC(=O)C(CC)(CC)c1ccccc1
inactive: locus YHR030C, strain SLT2, active compounds read low 0.99 | locus YHR079C, strain IRE1, active compounds read low 1.01 | locus YJL095W, strain BCK1, active compounds read low 0.988 | locus YJR066W, strain TOR1, active compounds read low 0.902 | locus YLR113W, strain HOG1, active compounds read low 1.03 | locus YNL183C, strain NPR1, active compounds read low 0.908 | locus YOR231W, strain MKK1, active compounds read low 0.993 | locus YPL256C, strain CLN2, active compounds read low 0.972
